Screening data (PubChem BioAssay)
AmpC detergent = inhibitors of E. coli AmpC beta-lactamase with detergent. P00811. AmpC hydrolysis of nitrocefin, absorbance 480 nm, 0.01% Triton. Potency, µM (top dose mostly 114 µM), without a hit: top-dose activity change, negative = inhibition, hits mostly inhibitors. 370,000 compounds, 0.041% hits. AID 485294;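 further: potency means the concentration at half of the fitted maximal effect; 0% = no-compound wells and -100% = no-enzyme wells; nearly all actives have a fitted effect of over 25% in size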
Target sequence (P00811 whole entry, looked up): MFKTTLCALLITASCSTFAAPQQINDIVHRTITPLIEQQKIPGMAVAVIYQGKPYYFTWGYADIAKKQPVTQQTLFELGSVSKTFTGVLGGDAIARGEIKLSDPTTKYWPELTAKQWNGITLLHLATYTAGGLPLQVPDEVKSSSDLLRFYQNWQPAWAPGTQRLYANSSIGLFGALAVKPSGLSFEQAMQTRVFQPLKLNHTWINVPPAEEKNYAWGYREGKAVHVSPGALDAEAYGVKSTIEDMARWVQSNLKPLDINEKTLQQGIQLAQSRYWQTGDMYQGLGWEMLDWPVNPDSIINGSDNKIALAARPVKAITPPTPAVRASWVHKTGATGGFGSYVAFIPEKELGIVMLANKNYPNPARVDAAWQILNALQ
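20 mM phosphate pH 7.0 + 0.01% (detergent screen) or 0.0001% Triton X-100; 5.3 nM AmpC reagent; cpd preinc 15 min RT; nitrocefin (800 uM stock) to start; A480 q20 s × 4 min; Activity was normalised to no-enzyme and no-compound control wells.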
Shiga inhibitor = inhibitors of Shiga toxin in Vero cells. Vero cells, Shiga toxin protein synthesis inhibition reporter. inhibition, % at 38.7 µM. 290,000 compounds, 9.2% hits; in the data active means inhibition mostly above about 28%, no sharp cut-off; inactive means mostly below about 43%; further: 0% is about no effect
AmpC inh no detg = AmpC beta-lactamase inhibition without detergent; P00811; AmpC nitrocefin hydrolysis, absorbance 480 nm, 0.0001% Triton; Potency, µM (highest dose often 57.1 µM), for the others: at the highest dose activity change, negative = inhibition, hits mostly inhibitors; 330,000 compounds, 0.52% hits; AID 485341;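 further: potency means the concentration at half of the fitted maximal effect; plate controls were no compound for no effect and no enzyme for full effect; nearly all actives have a fitted effect of over 20% in size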
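20 mM phosphate pH 7.0 + 0.01% (detergent screen) or 0.0001% Triton X-100; 5.3 nM AmpC reagent; cpd preinc 15 min RT; nitrocefin (800 uM stock) to start; A480 q20 s × 4 min; Activity was normalised to no-enzyme and no-compound control wells.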
SARS PLP yeast = inhibitors of SARS-CoV papain-like protease in yeast. S. cerevisiae expressing SARS-CoV PLpro, growth rescue. Potency, µM (top dose mostly 32.9 µM), without a hit: top-dose activity, positive = growth rescue, hits mostly activators. 330,000 compounds, 0.19% hits. AID 485353; calls by dose curve; further: potency means the concentration at half of the fitted maximal effect; 0% is about no effect; nearly all actives have a fitted effect of over 55% in size
AMA1-RON2 inh = AMA1-RON2 (P. falciparum) interaction inhibition. 360,000 compounds, 0.2% hits. AlphaScreen AMA1-biotinylated RON2 peptide binding. Potency, µM (series often up to 58.2 µM), without a hit: at the highest dose activity change, negative = inhibition, usual class: inhibitors. AID 720542;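 further: potency means the concentration at half of the fitted maximal effect; 0% = vehicle wells and -100% = peptide control; nearly all actives have a fitted effect of over 45% in size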
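AMA1 (3D7) with his tag at 25 nM final met compounds first, then biotinylated RON2 peptide at 25 nM; detection used donor plus acceptor beads, 10 µg/mL apiece, read by AlphaScreen after 30 min at room temperature.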
CHX counter = counter-screen hit for Shiga toxin inhibitors, cycloheximide; 300,000 compounds, 12% hits; max response, %; AID 2314; cell reporter, cycloheximide protein synthesis inhibition counterscreen; in the data active means max response mostly above about 13%, no sharp cut-off; inactive means mostly below about 14%; further: read at 38.3 µM for the half of the compounds with a filed dose; 0% is about no effect
The depositor's hits bear a star; ? = inconclusive; . = no result given; [ ] = remark or other dose. Many of the other results were omitted from the sample, so hits are more common in it than they were. Unless noted, the call rests on the fitted dose curve; in most records, active means well fitted curve in the direction sought with a large enough effect; inconclusive means small, poorly fitted or top-dose-only effect, or another doubt; inactive means no such curve, though single readings can be large; an effect the other way counts as inactive or inconclusive.

SMILES	AmpC detergent	Shiga inhibitor	AmpC inh no detg	SARS PLP yeast	AMA1-RON2 inh	CHX counter
N/C(=N\OC(=O)C1CCCCC1)c1ccccn1	-11%	86*	-8%	11%	39%	31*
Cc1ccccc1C(=O)N1CCN(c2ccc([N+](=O)[O-])c(N3CCOCC3)c2)CC1	4%	-25	101%	1%	1%	14
CCOc1cc2[nH]c(=S)n(CCCN(CC)CC)c(=O)c2cc1OCC	0%	-5	1%	12%	2%	-2
CCOC(=O)c1[nH]c2ccccc2c1NC(=S)Nc1ccccc1C	1%	14	-9%	7%	96%	11
CCOc1ccc2c(c1)OC(c1ccc(C)cc1)(C(F)(F)F)NC2=O (centres undefined)	10%	53*	4%	0%	9%	27*
COc1ccc(NC(=O)c2cccnc2)cc1	-15%	11	-17%	-8%	7%	8
CCOc1ccc(-n2c(C)nc(O)c2N=Nc2ccccc2)cc1	3%	67	-23%	-1%	-24%	17*
O=C(CSc1cccc[n+]1[O-])Nc1cc2c(cc1Cl)C(=O)c1ccccc1C2=O	-11%	82*	?	22%	-18%	26*
Cc1c(N=Cc2c(O)n(Cc3ccco3)c(=O)[nH]c2=O)c(=O)n(-c2ccccc2)n1C	-10%	-1	-18%	-1%	-4%	-4
CNC(=O)NC(=O)C(C)OC(=O)c1c2c(nc3ccccc13)/C(=C/c1cccs1)CC2 (centres undefined)	4%	23*	-35%	5%	-6%	32*
CC(=O)NC(c1ccc(Cl)cc1)c1c(O)ccc2ccc(O)cc12 (centres undefined)	5%	-4	-57%	0%	-14%	-5
CC(C)(C)OC(=O)N1CCC[C@@H]1C(=O)N1CCC(C(=O)O)CC1	-8%	-3	-2%	7%	4%	-1
Cc1ccc(C(C)NC(=O)c2c(C)noc2C)cc1C (centres undefined)	?	-14	-10%	-2%	5%	-3
COCCOC(=O)C1=C(C)NC(=S)NC1c1cccs1 (centres undefined)	1%	6	-18%	0%	-2%	-3
Nc1ccccc1C(=O)N1CCc2ccccc21	-3%	69*	-1%	2%	-2%	26*
COc1ccc(NC(=O)/C=C/c2ccco2)cn1	-7%	90*	-24%	3%	-3%	36*
CCOc1cccc(/C=N/NC(=O)c2cccnc2)c1O	5%	33	-4%	0%	131%	21*
Cc1cccc(N2CCN(CC(=O)Nc3ccccc3[N+](=O)[O-])CC2)c1C	-1%	-19	-29%	5%	-15%	-3
OCc1c(OCc2cccc(F)c2)ccc2ccccc12	?	.	-32%	.	-2%	25*
COc1cc2c(cc1OC)-c1cc(Nc3ccc4c(c3)OCCO4)nc(=O)n1CC2	-12%	78*	-42%	2%	-22%	67*
COC(=O)c1ccc(NCC(=O)Nc2cc(C)cc(C)c2)cc1	2%	25	-28%	1%	-5%	13
Cc1ccc2[nH]c(C(=O)N3CCCCC3)cc2c1	-14%	.	-26%	-1%	-3%	26*
COc1ccc(CNC(=O)CSc2nc3ccc(OC)cc3[nH]2)cc1	-12%	-2	-27%	1%	-4%	1
COc1cccc(N2CCN(C(=O)CCSCc3ccccc3F)CC2)c1	?	21	52%	-2%	-26%	-6
COc1ccc(-c2c(C3=CCCCC3)oc3ccc(-c4ccc5c(c4)OCO5)cc23)cn1	.	.	.	.	-2%	.
SMILES	AmpC detergent	Shiga inhibitor	AmpC inh no detg	SARS PLP yeast	AMA1-RON2 inh	CHX counter
Cc1nnc(NC(=O)c2sc3ccccc3c2Cl)s1	-6%	-21	-23%	-17%	11%	11
O=c1[nH]c2ccc(Cl)cc2c(-c2ccccc2)c1SC(=S)N1CCOCC1	-7%	-23	78%	11%	-19%	-5
O=C(NCCc1ccc(F)cc1)c1cccc(NC(=O)c2ccccc2)c1	0%	44	-34%	-3%	21%	23*
COC(=O)C1=C(C)N(CCCC(=O)O)C(=O)NC1c1cccs1 (centres undefined)	?	-8	-5%	-4%	-1%	-2
O=C(O)c1cccc(Nc2ccc([N+](=O)[O-])cn2)c1	-10%	9	-4%	3%	-2%	-1
Cc1ccc(C)c(NS(=O)(=O)c2csc(C(N)=O)c2)c1	-2%	-15	-42%	0%	2%	-4
CC(C)(C)c1cc(Cc2ccccc2)[nH]n1	?	16	-12%	-2%	-6%	-1
COc1cc(/C=C2\OC(=O)c3c(OC)cccc32)ccc1O	-2%	100*	30%	23%	10%	79*
N#Cc1cn(-c2ccccc2)nc1-c1ccc2c(c1)OCCO2	-2%	64*	-16%	3%	18%	24*
O=C(CCCc1ccccc1)Nc1ccccc1[N+](=O)[O-]	?	27*	-26%	2%	-22%	37*
O=C(Nc1ccc2c(c1)OCO2)c1ccc(CO)cc1	-4%	.	-13%	4%	-3%	.
Cc1ccc2c(=O)c(C(=O)c3cccc(Cl)c3)cn(CC(=O)Nc3ccccc3C(F)(F)F)c2n1	5%	.	.	.	.	.
Cc1sc(N)c(C(=O)c2ccccc2)c1C	-5%	-8	-39%	1%	-5%	-3
Cc1ccc(OCc2nc(-c3ccc(Cl)cc3)n[nH]2)cc1	-3%	63*	-16%	-17%	16%	20*
COc1ccc(CN2CCC(C(=O)Nc3ccc(Oc4cccnc4)cc3)CC2)cc1	2%	16	0%	4%	20%	-3
O=C(CN1C(=O)c2ccccc2S1(=O)=O)NC1CC2CCC1C2 (centres undefined)	?	-3	-7%	4%	-5%	-6
c1ccc(COc2ccc(-c3csnn3)cc2)cc1	2%	60*	-28%	-1%	6%	60*
CC(O)CNCCCCOc1ccc(OCc2ccccc2)cc1 (centres undefined)	-8%	75*	74%	0%	-10%	24*
N#CC1=C2Sc3ccccc3N2CCCC1=O	0%	22	-14%	6%	-2%	31
N#C/C(=C\Nc1ccc2c(c1)OCCO2)c1nc2ccccc2[nH]1	4%	83	-3%	-17%	2%	60*
COc1ccc(NC(=O)c2ccc([N+](=O)[O-])s2)c([N+](=O)[O-])c1	8%	46*	-29%	0%	-4%	25
CCC(C)c1ccc(NC(=O)Nc2cnccn2)cc1 (centres undefined)	-5%	87*	-18%	-1%	12%	74*
COc1ccc(OCC(O)CNC(=O)c2sccc2Cl)cc1 (centres undefined)	6%	16	-14%	-1%	3%	20*
CC(=O)Nc1ccc2c(c1)n(C)c(=O)n2C	1%	11	-20%	?	-4%	1
CN(C1CCCCC1)S(=O)(=O)c1ccc2c(c1)c(=O)c(C(=O)N1CCN(c3ccccc3F)CC1)cn2C	-4%	.	.	.	.	.
